Data published in ChEMBL document CHEMBL1961873, “Compounds: GSK PKIS; Assays: Nanosyn kinase panel” (2012).

Columns and labels:
[1] = target: Tyrosine-protein kinase CSK (Homo sapiens) (UniProt P41240); settings: at 1 µM;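 note: each value is an averaged inhibition reading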
[2] = target: T1, Discoidin domain-containing receptor 2 (Homo sapiens) (UniProt Q16832); settings: at 0.1 µM
T1 sequence (whole entry): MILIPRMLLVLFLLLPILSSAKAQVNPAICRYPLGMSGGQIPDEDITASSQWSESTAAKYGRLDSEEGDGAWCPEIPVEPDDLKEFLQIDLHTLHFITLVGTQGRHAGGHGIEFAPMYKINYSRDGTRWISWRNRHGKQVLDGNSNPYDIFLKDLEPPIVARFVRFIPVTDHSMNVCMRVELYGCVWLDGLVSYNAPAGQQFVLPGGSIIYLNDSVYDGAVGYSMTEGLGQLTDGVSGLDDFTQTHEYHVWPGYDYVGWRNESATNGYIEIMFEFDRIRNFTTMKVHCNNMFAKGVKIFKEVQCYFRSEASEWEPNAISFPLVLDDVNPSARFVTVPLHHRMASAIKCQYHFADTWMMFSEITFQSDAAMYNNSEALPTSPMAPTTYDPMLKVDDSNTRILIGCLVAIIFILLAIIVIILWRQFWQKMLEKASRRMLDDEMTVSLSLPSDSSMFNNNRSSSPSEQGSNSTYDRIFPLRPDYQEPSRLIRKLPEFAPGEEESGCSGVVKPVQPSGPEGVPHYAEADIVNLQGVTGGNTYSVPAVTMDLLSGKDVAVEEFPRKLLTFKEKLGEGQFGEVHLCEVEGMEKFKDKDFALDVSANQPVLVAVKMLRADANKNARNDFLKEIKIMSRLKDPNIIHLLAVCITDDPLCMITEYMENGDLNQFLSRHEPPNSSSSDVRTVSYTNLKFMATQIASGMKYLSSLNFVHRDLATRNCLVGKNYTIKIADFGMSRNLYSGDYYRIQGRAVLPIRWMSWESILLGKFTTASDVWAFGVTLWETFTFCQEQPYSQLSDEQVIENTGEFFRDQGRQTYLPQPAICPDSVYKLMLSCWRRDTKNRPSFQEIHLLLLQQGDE

[3] = target: T1, Discoidin domain-containing receptor 2 (Homo sapiens); settings: at 1 µM
[4] = target: Epidermal growth factor receptor (Homo sapiens) (UniProt P00533); settings: at 0.1 µM
[5] = target: Epidermal growth factor receptor (Homo sapiens) (UniProt P00533); settings: at 1 µM
[6] = system: Epidermal growth factor receptor (Homo sapiens), P00533 [L858R]; settings: at 0.1 µM
Sequence of Epidermal growth factor receptor (Homo sapiens), P00533 [L858R] (P00533 whole entry L858R): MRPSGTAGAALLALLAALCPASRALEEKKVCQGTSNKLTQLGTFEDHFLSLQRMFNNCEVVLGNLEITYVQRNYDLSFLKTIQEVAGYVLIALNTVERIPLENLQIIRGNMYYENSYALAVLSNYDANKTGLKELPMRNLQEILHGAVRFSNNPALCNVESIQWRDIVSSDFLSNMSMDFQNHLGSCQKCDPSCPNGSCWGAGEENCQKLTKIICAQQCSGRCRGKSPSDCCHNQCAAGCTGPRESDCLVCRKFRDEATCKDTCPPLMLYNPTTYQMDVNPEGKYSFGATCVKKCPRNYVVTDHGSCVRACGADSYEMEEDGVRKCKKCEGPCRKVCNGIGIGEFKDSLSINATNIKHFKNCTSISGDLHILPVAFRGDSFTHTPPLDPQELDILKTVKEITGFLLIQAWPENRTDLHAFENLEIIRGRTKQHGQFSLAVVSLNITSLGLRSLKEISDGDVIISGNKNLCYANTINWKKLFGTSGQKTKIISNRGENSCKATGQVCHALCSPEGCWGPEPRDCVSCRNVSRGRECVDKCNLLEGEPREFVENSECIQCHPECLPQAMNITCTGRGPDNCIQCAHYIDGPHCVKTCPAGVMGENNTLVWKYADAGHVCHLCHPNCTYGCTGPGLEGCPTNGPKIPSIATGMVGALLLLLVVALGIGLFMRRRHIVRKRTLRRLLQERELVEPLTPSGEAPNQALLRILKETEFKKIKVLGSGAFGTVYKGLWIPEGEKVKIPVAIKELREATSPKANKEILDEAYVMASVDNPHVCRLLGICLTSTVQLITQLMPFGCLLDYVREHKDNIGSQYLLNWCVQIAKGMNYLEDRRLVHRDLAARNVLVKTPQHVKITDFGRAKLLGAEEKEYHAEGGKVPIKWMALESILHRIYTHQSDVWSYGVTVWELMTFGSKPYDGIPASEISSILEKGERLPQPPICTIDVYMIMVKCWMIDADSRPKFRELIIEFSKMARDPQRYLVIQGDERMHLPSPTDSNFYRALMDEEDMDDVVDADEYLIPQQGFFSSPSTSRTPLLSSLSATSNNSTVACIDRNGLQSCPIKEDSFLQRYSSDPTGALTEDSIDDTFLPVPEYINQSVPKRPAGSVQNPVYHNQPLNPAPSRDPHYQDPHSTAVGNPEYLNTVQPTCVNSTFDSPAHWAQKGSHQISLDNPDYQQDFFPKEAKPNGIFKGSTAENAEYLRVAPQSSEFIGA

[7] = system: Epidermal growth factor receptor (Homo sapiens), P00533 [L858R]; settings: at 1 µM
[8] = system: Epidermal growth factor receptor (Homo sapiens), P00533 [L861Q]; settings: at 0.1 µM
Sequence of Epidermal growth factor receptor (Homo sapiens), P00533 [L861Q] (P00533 whole entry L861Q): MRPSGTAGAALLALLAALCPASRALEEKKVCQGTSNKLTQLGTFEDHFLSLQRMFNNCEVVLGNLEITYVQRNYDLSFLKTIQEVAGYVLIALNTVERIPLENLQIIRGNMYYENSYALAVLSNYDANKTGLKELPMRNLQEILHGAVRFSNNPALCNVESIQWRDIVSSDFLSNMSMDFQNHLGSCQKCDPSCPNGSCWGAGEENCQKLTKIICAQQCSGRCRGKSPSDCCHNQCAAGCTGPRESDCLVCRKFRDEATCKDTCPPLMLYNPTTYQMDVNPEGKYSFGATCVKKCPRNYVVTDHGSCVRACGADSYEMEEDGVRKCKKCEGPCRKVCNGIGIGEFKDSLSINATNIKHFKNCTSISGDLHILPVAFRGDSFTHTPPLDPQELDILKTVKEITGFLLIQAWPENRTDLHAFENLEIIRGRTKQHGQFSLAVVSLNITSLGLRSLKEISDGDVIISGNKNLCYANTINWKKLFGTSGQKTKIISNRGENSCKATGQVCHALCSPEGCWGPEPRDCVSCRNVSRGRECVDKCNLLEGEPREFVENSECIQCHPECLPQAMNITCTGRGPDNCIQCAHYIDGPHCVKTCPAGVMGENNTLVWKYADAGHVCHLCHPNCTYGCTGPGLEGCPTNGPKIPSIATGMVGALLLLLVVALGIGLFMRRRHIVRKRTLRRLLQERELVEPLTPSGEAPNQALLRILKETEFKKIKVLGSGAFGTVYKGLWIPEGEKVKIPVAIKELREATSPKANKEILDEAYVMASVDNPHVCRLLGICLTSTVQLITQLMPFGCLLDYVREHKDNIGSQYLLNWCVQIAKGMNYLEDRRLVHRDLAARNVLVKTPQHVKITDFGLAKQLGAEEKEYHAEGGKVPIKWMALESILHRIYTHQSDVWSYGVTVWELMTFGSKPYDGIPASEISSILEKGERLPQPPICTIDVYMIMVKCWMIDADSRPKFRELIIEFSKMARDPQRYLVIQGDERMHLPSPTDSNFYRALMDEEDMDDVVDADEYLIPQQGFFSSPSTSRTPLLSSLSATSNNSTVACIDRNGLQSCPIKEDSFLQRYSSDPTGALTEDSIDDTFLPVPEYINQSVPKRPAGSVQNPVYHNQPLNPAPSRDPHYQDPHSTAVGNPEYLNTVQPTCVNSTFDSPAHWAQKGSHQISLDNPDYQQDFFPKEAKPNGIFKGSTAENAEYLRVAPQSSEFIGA

[9] = system: Epidermal growth factor receptor (Homo sapiens), P00533 [L861Q]; settings: at 1 µM
[10] = system: Epidermal growth factor receptor (Homo sapiens), P00533 [T790M]; settings: at 0.1 µM
[11] = system: Epidermal growth factor receptor (Homo sapiens), P00533 [T790M]; settings: at 1 µM
[12] = system: Epidermal growth factor receptor (Homo sapiens), P00533 [L858R,T790M]; settings: at 0.1 µM
Sequence of Epidermal growth factor receptor (Homo sapiens), P00533 [L858R,T790M] (P00533 whole entry T790M/L858R, looked up): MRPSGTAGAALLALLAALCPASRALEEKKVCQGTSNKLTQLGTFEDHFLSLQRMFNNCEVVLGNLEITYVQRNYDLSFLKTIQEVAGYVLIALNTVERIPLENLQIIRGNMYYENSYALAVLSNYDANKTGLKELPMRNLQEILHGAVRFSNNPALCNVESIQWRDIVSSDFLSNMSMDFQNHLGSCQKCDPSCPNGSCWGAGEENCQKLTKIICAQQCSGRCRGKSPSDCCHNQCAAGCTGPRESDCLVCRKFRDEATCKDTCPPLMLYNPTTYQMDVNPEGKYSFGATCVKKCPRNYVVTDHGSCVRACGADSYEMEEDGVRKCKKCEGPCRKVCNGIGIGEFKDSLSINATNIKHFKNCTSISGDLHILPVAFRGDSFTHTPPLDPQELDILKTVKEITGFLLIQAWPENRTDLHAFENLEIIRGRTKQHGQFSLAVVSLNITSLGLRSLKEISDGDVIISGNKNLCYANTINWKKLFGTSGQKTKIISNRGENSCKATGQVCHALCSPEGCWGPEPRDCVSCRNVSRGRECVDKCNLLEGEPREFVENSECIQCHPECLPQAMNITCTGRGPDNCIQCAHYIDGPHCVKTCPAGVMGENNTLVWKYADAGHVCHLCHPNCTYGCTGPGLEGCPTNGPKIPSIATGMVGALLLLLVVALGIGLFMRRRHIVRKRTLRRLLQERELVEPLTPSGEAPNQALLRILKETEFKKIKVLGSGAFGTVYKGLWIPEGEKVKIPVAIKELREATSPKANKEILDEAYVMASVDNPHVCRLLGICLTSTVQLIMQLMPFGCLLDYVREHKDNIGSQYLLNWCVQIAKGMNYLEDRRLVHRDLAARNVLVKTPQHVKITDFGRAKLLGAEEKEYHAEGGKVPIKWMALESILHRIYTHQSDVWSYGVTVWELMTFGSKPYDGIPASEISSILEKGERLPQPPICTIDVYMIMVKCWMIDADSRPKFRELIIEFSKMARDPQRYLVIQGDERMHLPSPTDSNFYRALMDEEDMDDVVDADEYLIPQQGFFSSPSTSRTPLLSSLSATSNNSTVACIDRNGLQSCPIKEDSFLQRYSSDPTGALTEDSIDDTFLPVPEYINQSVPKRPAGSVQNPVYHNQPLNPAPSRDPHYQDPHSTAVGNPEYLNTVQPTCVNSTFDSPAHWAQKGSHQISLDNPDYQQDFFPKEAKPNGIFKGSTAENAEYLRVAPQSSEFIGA

[13] = system: Epidermal growth factor receptor (Homo sapiens), P00533 [L858R,T790M]; settings: at 1 µM
[14] = target: Ephrin type-A receptor 2 (Homo sapiens) (UniProt P29317); settings: at 0.1 µM
[15] = target: Ephrin type-A receptor 2 (Homo sapiens) (UniProt P29317); settings: at 1 µM
[16] = target: T2, Ephrin type-A receptor 3 (Homo sapiens) (UniProt P29320); settings: at 0.1 µM
T2 sequence (whole entry): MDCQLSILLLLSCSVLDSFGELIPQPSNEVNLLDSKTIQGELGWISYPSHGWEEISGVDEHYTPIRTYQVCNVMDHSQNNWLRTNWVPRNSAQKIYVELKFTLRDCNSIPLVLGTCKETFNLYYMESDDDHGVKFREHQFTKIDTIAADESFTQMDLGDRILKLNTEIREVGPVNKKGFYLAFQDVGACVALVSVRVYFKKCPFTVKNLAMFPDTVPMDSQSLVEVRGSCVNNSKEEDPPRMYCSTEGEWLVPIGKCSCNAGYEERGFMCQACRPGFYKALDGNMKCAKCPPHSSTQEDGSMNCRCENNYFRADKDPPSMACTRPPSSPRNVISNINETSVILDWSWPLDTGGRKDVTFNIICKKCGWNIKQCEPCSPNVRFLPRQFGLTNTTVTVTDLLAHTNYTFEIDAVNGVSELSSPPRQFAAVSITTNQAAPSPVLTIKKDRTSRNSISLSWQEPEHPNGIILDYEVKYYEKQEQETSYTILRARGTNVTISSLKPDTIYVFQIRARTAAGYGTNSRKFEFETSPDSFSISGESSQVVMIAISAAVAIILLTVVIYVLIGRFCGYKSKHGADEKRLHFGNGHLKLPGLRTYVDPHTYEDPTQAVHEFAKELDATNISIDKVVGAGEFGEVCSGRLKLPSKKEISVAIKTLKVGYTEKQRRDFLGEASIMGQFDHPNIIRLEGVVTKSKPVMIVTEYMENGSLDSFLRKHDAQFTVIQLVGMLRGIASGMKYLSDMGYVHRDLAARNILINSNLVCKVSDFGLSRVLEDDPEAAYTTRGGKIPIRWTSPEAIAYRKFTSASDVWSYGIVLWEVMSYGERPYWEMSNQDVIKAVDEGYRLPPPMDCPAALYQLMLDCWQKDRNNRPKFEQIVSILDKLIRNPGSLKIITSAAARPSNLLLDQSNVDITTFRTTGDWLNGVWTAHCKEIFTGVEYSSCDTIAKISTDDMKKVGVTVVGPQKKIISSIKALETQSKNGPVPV

[17] = target: T2, Ephrin type-A receptor 3 (Homo sapiens); settings: at 1 µM
[18] = target: Ephrin type-A receptor 4 (Homo sapiens) (UniProt P54764); settings: at 0.1 µM
Sequence of Ephrin type-A receptor 4 (Homo sapiens) (P54764 whole entry): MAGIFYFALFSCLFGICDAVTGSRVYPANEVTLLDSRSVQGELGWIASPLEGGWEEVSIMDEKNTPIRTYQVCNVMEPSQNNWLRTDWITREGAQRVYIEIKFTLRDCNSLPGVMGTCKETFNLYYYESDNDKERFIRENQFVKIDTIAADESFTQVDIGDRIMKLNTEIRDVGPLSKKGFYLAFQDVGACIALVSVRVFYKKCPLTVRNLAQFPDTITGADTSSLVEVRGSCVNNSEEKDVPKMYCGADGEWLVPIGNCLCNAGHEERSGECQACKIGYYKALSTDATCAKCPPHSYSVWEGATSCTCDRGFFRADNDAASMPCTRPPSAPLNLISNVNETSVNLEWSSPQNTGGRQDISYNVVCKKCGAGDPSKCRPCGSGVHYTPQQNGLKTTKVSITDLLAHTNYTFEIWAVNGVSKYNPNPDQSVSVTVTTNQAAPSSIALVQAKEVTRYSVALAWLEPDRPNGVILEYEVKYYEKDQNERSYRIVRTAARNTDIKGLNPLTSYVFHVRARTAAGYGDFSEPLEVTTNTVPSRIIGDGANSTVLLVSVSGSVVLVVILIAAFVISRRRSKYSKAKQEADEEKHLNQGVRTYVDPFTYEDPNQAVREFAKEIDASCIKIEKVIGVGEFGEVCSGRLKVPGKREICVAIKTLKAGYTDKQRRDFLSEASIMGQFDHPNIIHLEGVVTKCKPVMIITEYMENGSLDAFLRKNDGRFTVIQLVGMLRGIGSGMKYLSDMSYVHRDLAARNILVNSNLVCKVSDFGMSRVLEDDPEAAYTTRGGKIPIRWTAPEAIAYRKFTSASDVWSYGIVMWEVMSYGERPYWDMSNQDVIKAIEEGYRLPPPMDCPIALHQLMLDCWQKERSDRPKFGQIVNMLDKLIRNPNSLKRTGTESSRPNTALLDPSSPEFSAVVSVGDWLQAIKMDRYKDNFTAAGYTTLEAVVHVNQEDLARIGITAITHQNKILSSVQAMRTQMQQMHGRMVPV

[19] = target: Ephrin type-A receptor 4 (Homo sapiens) (UniProt P54764); settings: at 1 µM
[20] = target: T3, Ephrin type-B receptor 2 (Homo sapiens) (UniProt P29323); settings: at 0.1 µM;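 note: reported as mean inhibition of EPHB2, from the GSK PKIS dataset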
T3 sequence (whole entry): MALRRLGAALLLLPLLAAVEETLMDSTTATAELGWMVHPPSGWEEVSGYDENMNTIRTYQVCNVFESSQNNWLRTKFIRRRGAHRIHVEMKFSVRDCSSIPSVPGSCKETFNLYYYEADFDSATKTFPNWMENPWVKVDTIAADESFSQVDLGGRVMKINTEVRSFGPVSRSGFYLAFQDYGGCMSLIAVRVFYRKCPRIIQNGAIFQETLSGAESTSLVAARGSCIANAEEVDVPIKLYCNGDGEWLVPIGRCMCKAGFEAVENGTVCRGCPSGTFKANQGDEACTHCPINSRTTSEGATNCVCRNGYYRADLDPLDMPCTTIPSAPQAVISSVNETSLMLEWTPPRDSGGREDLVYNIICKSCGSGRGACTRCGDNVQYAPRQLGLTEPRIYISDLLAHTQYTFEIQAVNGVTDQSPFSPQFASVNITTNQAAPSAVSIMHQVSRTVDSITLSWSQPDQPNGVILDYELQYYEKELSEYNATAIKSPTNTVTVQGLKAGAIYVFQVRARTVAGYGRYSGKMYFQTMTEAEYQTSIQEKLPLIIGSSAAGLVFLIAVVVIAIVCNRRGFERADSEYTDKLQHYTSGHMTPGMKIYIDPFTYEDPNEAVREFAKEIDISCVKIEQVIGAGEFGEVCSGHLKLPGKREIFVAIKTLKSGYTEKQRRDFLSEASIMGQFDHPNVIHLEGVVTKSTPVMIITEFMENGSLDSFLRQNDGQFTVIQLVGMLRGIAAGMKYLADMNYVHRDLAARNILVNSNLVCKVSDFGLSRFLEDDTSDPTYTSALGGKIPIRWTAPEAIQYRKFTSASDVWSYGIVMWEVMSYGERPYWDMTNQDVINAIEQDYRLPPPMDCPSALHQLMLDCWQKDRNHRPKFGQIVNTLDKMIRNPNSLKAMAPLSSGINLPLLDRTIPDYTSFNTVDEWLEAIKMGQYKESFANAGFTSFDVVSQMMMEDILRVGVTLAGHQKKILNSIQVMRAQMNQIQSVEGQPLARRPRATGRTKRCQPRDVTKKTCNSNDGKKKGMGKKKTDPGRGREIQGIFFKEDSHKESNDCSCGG

Sequence of Tyrosine-protein kinase CSK (Homo sapiens) (P41240 2-450 limits assumed): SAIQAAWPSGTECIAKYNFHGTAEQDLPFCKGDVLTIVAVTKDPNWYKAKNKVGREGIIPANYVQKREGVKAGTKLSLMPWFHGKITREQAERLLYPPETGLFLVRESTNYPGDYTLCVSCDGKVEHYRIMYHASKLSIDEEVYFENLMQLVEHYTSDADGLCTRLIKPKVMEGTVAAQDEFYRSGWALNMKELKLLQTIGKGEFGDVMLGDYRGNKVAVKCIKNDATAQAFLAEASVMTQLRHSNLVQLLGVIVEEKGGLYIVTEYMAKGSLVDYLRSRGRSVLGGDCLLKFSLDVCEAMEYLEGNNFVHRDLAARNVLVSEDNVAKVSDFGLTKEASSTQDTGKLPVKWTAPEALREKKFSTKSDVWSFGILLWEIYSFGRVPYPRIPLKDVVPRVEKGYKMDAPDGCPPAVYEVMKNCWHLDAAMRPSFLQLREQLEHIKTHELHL

| Compound | inhibition [1] | inhibition [2] | inhibition [3] | inhibition [4] | inhibition [5] | inhibition [6] | inhibition [7] | inhibition [8] | inhibition [9] | inhibition [10] | inhibition [11] | inhibition [12] | inhibition [13] | inhibition [14] | inhibition [15] | inhibition [16] | inhibition [17] | inhibition [18] | inhibition [19] | inhibition [20] |
| --- | --- | --- | --- | --- | --- | --- | --- | --- | --- | --- | --- | --- | --- | --- | --- | --- | --- | --- | --- | --- |
| CCN1CCC(CC(=O)Nc2n[nH]c3nc(-c4cccs4)c(Br)cc23)CC1 | -4.84% | -0.58% | 0.03% | 1.1% | 3.65% | 0.06% | 3.28% | -0.27% | 1.14% | -1.65% | -1.12% | 0.09% | -0.41% | -3.7% | -1.54% | -7.71% | -2.29% | -7.32% | -3.58% | -2.13% |
| CS(=O)(=O)CCNCc1ccc(-c2ccc3ncnc(Nc4ccc(OCc5cccc(F)c5)c(C(F)(F)F)c4)c3c2)o1 | 2.03% | 1.18% | 0.88% | 12.8% | 65.9% | 6.6% | 46.2% | 20.6% | 40.8% | 2.44% | 3.43% | -0.63% | -1.62% | 0.17% | 1.21% | 3.24% | 1.95% | 8.08% | 6.97% | 4.21% |
| NCc1ccc(-c2nc(-c3ccc(Cl)c(O)c3)c(-c3ccncc3)[nH]2)cc1 | 7.83% | 0.6% | 9.1% | 4.77% | 21.8% | 1.78% | 31.9% | 1.15% | 13.5% | -0.03% | 0.46% | 0.24% | 5.04% | 2.14% | 8.19% | 3.13% | 2.67% | 4.74% | 21.9% | -0.39% |
| COc1cc(C=NNc2ncnc3c2cnn3-c2ccccc2)ccc1O | 5.56% | 5.59% | 13.6% | 6.29% | 36.2% | 27.3% | 79.6% | 6.66% | 38.2% | 0.71% | 2.02% | 3.12% | 13.3% | 3.61% | 11.4% | 4.47% | 8.46% | 10.2% | 17.1% | 9.57% |
| N#Cc1c(NC(=O)c2cccc3ccccc23)sc2c1CCCC2 | 0.21% | 2.55% | 2.6% |  |  |  |  |  |  |  |  |  |  | -4.77% | -1.43% | 2.05% | 4.38% | 6.92% | 2.64% | 5.23% |
| COc1ccc(COc2ccc(Cc3cnc(N)nc3N)cc2OC)cc1 | -3.17% | 8.57% | 8.13% | -0.51% | 5.41% | 0.93% | -1.26% | -1.47% | -1.95% |  | -2.86% | 2.14% | -1.75% | 2.27% | 2.74% | -0.07% | 0.08% | 1.25% | -0.14% | 1.4% |
| COc1cccc(-n2ncc3c(N/N=C/c4cccc(F)c4)ncnc32)c1 | 4.81% | 1.22% | 2.49% | 0.53% | 8.49% | 6.62% | 37.9% | 2.52% | 7.42% | -0.78% | 0.45% | -0.32% | 2.54% | -6.37% | -5.64% | -1.03% | -0.95% | 4.81% | 2.57% | 3.17% |
| CS(=O)(=O)CCNCc1nc(-c2ccc3ncnc(Nc4ccc(F)c(Cl)c4)c3c2)cs1 | 5.64% | 7.7% | 10.9% |  |  |  |  |  |  |  |  |  |  | 2.15% | 1.65% | 2.83% | 4.56% | 11.7% | 21% | 13.7% |
